High-throughput results (PubChem BioAssay)
Rows were chosen to be rich in hits. Some 7.5% of all compounds tested hit in one or more screens of this group.
SMN2 splice up: SMN2 splice variant enhancement; HEK293 SMN2-luciferase splicing reporter, luminescence, 30-36 h; Potency, µM (highest dose often 46.1 µM), most hits filed as activators; 210,000 tested, 2.8% active; AID 1458; also: nearly all actives have a fitted effect of over 55% in size
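HEK293 cells carry an SMN2 minigene-luciferase reporter in which exon 7 inclusion puts luciferase in frame. Cells were seeded at 2000 cells/well, attached for 10-12 hours, then exposed to compounds for 30-36 hours at 37C before ONE-Glo luminescence.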
FLuc counter: firefly luciferase modulation, counter-screen for miR-21 project | P08659 | purified FLuc, Km substrates, luminescence inhibition | Potency, µM (top dose mostly 57.5 µM), hits mostly inhibitors | 360,000 tested, 6.9% active; also: nearly all actives have a fitted effect of over 55% in size
Target sequence (P08659 whole entry, looked up): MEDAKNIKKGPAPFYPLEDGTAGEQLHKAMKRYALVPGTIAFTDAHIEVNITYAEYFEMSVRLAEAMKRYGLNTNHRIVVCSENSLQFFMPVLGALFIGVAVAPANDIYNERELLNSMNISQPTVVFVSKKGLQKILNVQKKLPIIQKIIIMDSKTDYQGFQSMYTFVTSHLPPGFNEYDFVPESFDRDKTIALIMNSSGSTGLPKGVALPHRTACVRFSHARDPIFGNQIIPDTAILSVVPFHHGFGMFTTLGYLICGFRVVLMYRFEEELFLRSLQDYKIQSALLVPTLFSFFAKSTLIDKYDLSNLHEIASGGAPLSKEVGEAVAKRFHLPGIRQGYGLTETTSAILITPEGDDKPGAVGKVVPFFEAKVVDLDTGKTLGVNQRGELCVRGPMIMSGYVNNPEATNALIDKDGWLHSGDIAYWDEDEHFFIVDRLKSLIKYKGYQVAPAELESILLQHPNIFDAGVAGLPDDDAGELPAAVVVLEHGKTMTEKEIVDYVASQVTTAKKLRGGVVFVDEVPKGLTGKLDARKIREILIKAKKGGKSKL
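Biochemical qHTS of compounds, final roughly 60 µM downward over six points, against 10 nM purified firefly luciferase using Km concentrations of substrates (10 uM D-luciferin, 10 uM ATP) in Tris acetate pH 7.5 buffer; luminescence output.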
Rab9 promoter act: activators of Rab9 promoter. Potency, µM (top dose mostly 9.22 µM), actives largely listed as activators. 320,000 tested, 2.8% active. Huh7 Rab9 promoter-luciferase reporter, luminescence, 24 h; also: nearly all actives have a fitted effect of over 60% in size
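Luminescence read-out: Huh7 cells stably expressing Rab9-luciferase, treated 24 h with compound at 37 °C, then lysed with luciferase reagent for 10 min at ambient before reading.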
NPC1 promoter act: NPC1 promoter activation. Potency, µM (titrated, usually from 9.22 µM), actives largely listed as activators. 320,000 tested, 2.4% active. Huh7 NPC1 promoter luciferase reporter, 24 h. AID 485313; also: nearly all actives have a fitted effect of over 60% in size
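Stably transfected Huh7 (NPC1 promoter→luciferase), 1500 cells/well in Opti-MEM + 10% FBS, 2 h settle, then compound 24 h at 37 °C. Luminescence after 10 min with Amplite reagent.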
ELG1 genotox: genotoxicity induction in ELG1-luciferase HEK293T cells; 330,000 tested, 1.3% active; AID 504466; Potency, µM (doses to about 46 µM), actives largely listed as activators; HEK293T ELG1-luciferase reporter, luminescence, 16 h; also: nearly all actives have a fitted effect of over 60% in size
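Quantitative HTS format in 1536-well plates. HEK293T ELG1-luciferase reporter cells receive test compound and are incubated 16 hr at 37 °C, 5% CO2; ONE-Glo added, 30 min room temperature, then luminescence read.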
Large screens that a line does not name were inactive. Calls follow the shape of the dose curve; as a rule, active = well fitted curve in the direction sought with a large enough effect; inconclusive = small, poorly fitted or top-dose-only effect, or another doubt; inactive = no such curve, though single readings can be large; an effect the other way counts as inactive or inconclusive.

CCN(c1ccc(OC)cc1)S(=O)(=O)c1ccc2[nH]c(=O)ccc2c1	FLuc counter 5.4µM (no result: SMN2 splice up, Rab9 promoter act, NPC1 promoter act, ELG1 genotox)
CCN(C(=O)CSc1ccc2ccccc2n1)C1CCCCC1	none (no result: SMN2 splice up, FLuc counter, Rab9 promoter act, NPC1 promoter act)
Cc1ccc(S(=O)(=O)N2CCN(C(=O)COC(=O)c3ccc(Cl)nc3)CC2)c(C)c1	none (no result: SMN2 splice up)
O=c1nc(Nc2ccccc2)oc2ccccc12	FLuc counter 17µM, Rab9 promoter act inconclusive, NPC1 promoter act 2.8µM, ELG1 genotox inconclusive (no result: SMN2 splice up)
O=C(N/N=C/c1ccccn1)c1cc(C2CC2)[nH]n1	SMN2 splice up inconclusive, FLuc counter 19µM, Rab9 promoter act 1.58µM, NPC1 promoter act inconclusive, ELG1 genotox 18.3µM
O=C(COc1ccc2c(c1)OCO2)Nc1cccc(F)c1	FLuc counter 9.5µM, ELG1 genotox 13µM (no result: SMN2 splice up)
Cc1ccc2[nH]c3c(Cl)ncnc3c2c1	none (no result: SMN2 splice up)
COc1c(C(=O)NNC(=O)c2ccccc2Cl)csc1Br	FLuc counter 21µM, Rab9 promoter act inconclusive, NPC1 promoter act 3.5µM, ELG1 genotox inconclusive (no result: SMN2 splice up)
CN(C)/C=C(/C#N)C(=O)c1cccc(Oc2ccc(C(C)(C)C)cc2)c1	FLuc counter 15µM
CCOC(=O)C1(C)C=C(Nc2ccccc2)C(=O)N1c1ccccc1 (stereo unspecified)	none (no result: SMN2 splice up)
CCSc1nnc(NC(=O)Cc2ccc(OC)cc2)s1	none
COc1ccc(/C=N/Nc2cc(C)nc(N3CCOCC3)n2)c(OC)c1	FLuc counter 2.39µM (no result: SMN2 splice up)
O=C(CCNS(=O)(=O)c1ccccc1)OCC(=O)c1ccc(Br)cc1	none (no result: SMN2 splice up)
O=c1[nH]c(=O)n(C2CCCCC2)c(O)c1C1=Nc2ccccc2SC(c2ccccc2)C1 (stereo unspecified)	none (no result: SMN2 splice up, Rab9 promoter act, NPC1 promoter act, ELG1 genotox)
CCN1CCCC1Cn1c(-c2ccccc2)nc2c(NC3CCCCC3)nc(C)nc21 (stereo unspecified)	none (no result: FLuc counter, Rab9 promoter act, NPC1 promoter act, ELG1 genotox)
CC(=O)Nc1ccc(Cc2ccc3[nH]c(=O)cc(C)c3c2)cc1	ELG1 genotox 20.6µM
Cc1ccc(O)c(N=Nc2ccc(S(=O)(=O)N3CCCC3)cc2)c1	FLuc counter 15µM, Rab9 promoter act inconclusive, NPC1 promoter act inconclusive (no result: SMN2 splice up)
COc1ccc(OCc2cc(C(=O)N3CCC(OC)CC3)no2)c2ccccc12	FLuc counter 10.7µM, Rab9 promoter act 2.51µM, NPC1 promoter act inconclusive, ELG1 genotox inconclusive (no result: SMN2 splice up)
Cc1ccc(-c2noc(-c3ccccc3C(=O)N3CCCC3)n2)cc1	FLuc counter 23.9µM, ELG1 genotox inconclusive
CCOC(=O)c1cc(-c2ccc(F)cc2)n(CCC(=O)NCc2ccc(C)cc2)c1C	none (no result: SMN2 splice up, Rab9 promoter act, NPC1 promoter act, ELG1 genotox)
O=C(NS(=O)(=O)Oc1ccc(Cl)cc1)OC[C@@H]1CCCN2CCCC[C@H]12	SMN2 splice up inconclusive
COc1ccccc1C1C(C(=O)c2cc3ccccc3o2)=C(O)C(=O)N1CCN1CCOCC1 (stereo unspecified)	FLuc counter 13µM
O=C1CC(c2ccccc2)Cc2[nH]c(=O)c(C(=O)Nc3cccc(F)c3)cc21 (stereo unspecified)	none (no result: SMN2 splice up, Rab9 promoter act, NPC1 promoter act, ELG1 genotox)
CCOC(=O)CCSc1nc(C)c2cc(C)ccc2n1	FLuc counter 9.5µM, ELG1 genotox 18µM
CC(=O)/C(N=Nc1cc(C)ccc1O)=C(\C)O	none (no result: SMN2 splice up)
N#Cc1nc(-c2cccs2)oc1NCC1CCCO1 (stereo unspecified)	none
O=C(O)CSc1nc2ccccc2nc1Cc1ccccc1F	none (no result: SMN2 splice up)
COc1cccc2c1OCC(C(=O)OCc1cccnc1)=C2	none
CCCCOc1ccc(C(=S)N2CCC(C(N)=O)CC2)cc1	SMN2 splice up inconclusive, FLuc counter 23.9µM, Rab9 promoter act 4.47µM, NPC1 promoter act inconclusive, ELG1 genotox inconclusive
CCN(CC)S(=O)(=O)c1cccc(NC(=O)c2cc3ccccc3o2)c1	FLuc counter 12µM
COc1ccc(-c2cc(C(=O)NCC3CCCO3)c3ccccc3n2)c(OC)c1 (stereo unspecified)	none (no result: SMN2 splice up)
Cc1ccc(NC(=O)c2cnn(-c3ccccc3)c2C)c(C)c1	FLuc counter 12µM, Rab9 promoter act 3.16µM, NPC1 promoter act 2.51µM, ELG1 genotox inconclusive (no result: SMN2 splice up)
O=Nc1c(-c2c(O)[nH]c3cc(Br)ccc23)[nH]c2ccccc12	SMN2 splice up 15.8µM, FLuc counter 9.53µM, Rab9 promoter act 3.66µM, NPC1 promoter act 2.91µM, ELG1 genotox inconclusive
